Several values for one entry are separate records, joined by “and”; a condition that tells them apart may be missing. Equal entries are not always repeated. Structures can show the parent of a compound that is named as a salt. ± gives the standard deviation of the averaged measurements. The full ranking holds about 1,900 compounds; the median of “normalised cell viability (NPI; 0 = phenylarsine oxide control, 1 = DMSO control)” is about 1, and the lowest 2% start at about 0.039. The sample as a whole holds a higher share of the lowest values than the screen did.
Test system: NCI-H1944
Test: normalised cell viability (NPI; 0 = phenylarsine oxide control, 1 = DMSO control) (fraction of DMSO control); NCI-H1944 is a non-small cell lung cancer line; higher = more viable cells (less compound toxicity)
Conditions: 6 days
[1] = glucocorticoid arm: hydrocortisone 2.75 uM co-treatment, compound 1 µM
[2] = glucocorticoid arm: hydrocortisone 2.75 uM co-treatment, compound 5 µM
[3] = glucocorticoid arm: hydrocortisone 2.75 uM pre-treated 2 days and continued, compound 1 µM
[4] = glucocorticoid arm: hydrocortisone 2.75 uM pre-treated 2 days and continued, compound 5 µM
[5] = glucocorticoid arm: vehicle, compound 1 µM
[6] = glucocorticoid arm: vehicle, compound 5 µM
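Further: CTB read-out in 384-well plates, triplicate wells, NPI normalised per plate against 1 µM phenylarsine oxide (0) and 0.1% DMSO (1) controls.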

Row | Compound | normalised cell viability [1] | normalised cell viability [2] | normalised cell viability [3] | normalised cell viability [4] | normalised cell viability [5] | normalised cell viability [6]
1 | CC(C)C[C@H](NC(=O)CNC(=O)c1cc(Cl)ccc1Cl)B(O)O | 0.978 ± 0.0095 | 0.886 ± 0.03 | 1.04 ± 0.01 | 1.04 ± 0.011 | 0.311 ± 0.032 | 0.0506 ± 0.0038
2 | CC(C)C[C@H](NC(=O)CNC(=O)c1cc(Cl)ccc1Cl)B1OC(=O)CC(CC(=O)O)(C(=O)O)O1 (stereo partly drawn) | 0.98 ± 0.014 | 0.835 ± 0.018 | 1.047 ± 0.0058 | 1.04 ± 0.015 | 0.263 ± 0.024 | 0.0378 ± 0.0053
3 | CCCCCCCCCCCCCCCCCCNC(=O)OCC(COP(=O)([O-])OCC[n+]1ccsc1)OC (stereo not drawn) | 0.9967 ± 0.0035 | 1.02 ± 0.011 | 1.02 ± 0.024 | 1.01 ± 0.015 | 0.997 ± 0.0017 | 0.82 ± 0.33
4 | COc1ccc(CCNC[C@@H](O)c2ccc(O)cc2)cc1OC [R(-)-Denopamine] | 1.01 ± 0.01 | 1.017 ± 0.0058 | 1.02 ± 0.017 | 1.013 ± 0.0058 | 1.01 | 1.01 ± 0.014
5 | c1cncc(CN2CCC(n3ncc4c(N5CCOCC5)nc(-c5ccc6[nH]ccc6c5)nc43)CC2)c1 | 0.773 ± 0.022 | 0.532 ± 0.036 | 0.743 ± 0.027 | 0.615 ± 0.036 | 0.542 ± 0.035 | 0.24 ± 0.0038
6 | CC(C)CC(=O)Nc1n[nH]c2c1CN(C(=O)C1CCN(C)CC1)C2(C)C | 0.8357 ± 0.0074 | 0.369 ± 0.0055 | 0.968 ± 0.0056 | 0.962 ± 0.036 | 0.365 ± 0.023 | 0.0459 ± 0.004
7 | Cc1nc(Nc2n[nH]c3c2CN(C(=O)N[C@H](CN(C)C)c2ccccc2)C3(C)C)c2sccc2n1 | 0.832 ± 0.033 | 0.29 ± 0.072 | 1.05 ± 0.015 | 0.763 ± 0.02 | 0.12 ± 0.011 | 0.0302 ± 0.0031
8 | N=C1Sc2ccccc2C2=NCCCN12 | 1.017 ± 0.0058 | 1.01 ± 0.031 | 1.02 ± 0.011 | 0.86 ± 0.28 | 1.002 ± 0.0068 | 1.02 ± 0.015
9 | Cc1nc(N=Nc2ccc(C(=O)O)cc2)c(COP(=O)(O)O)c(C=O)c1O | 0.999 ± 0.0017 | 0.998 ± 0.02 | 1.01 ± 0.01 | 1.005 ± 0.0087 | 0.9937 ± 0.0085 | 1 ± 0.016
10 | CN(C)CCCCSC(=N)N | 1.001 ± 0.0081 | 1.01 ± 0.011 | 1.02 ± 0.026 | 1.02 ± 0.011 | 0.9953 ± 0.0064 | 0.9883 ± 0.005
11 | O=C(CCCCCCC(=O)NO)NO [Suberoyl bis-hydroxamic acid] | 0.958 ± 0.024 | 0.833 ± 0.053 | 0.968 ± 0.021 | 0.868 ± 0.04 | 1.005 ± 0.0057 | 0.9962 ± 0.0093
12 | O=C(CCCCCCNC(=O)c1cnc(N(c2ccccc2)c2ccccc2)nc1)NO | 0.9803 ± 0.0098 | 0.922 ± 0.018 | 0.996 ± 0.021 | 0.9343 ± 0.0021 | 1.01 ± 0.01 | 0.9873 ± 0.0071
13 | O=C(CCCCCCNC(=O)c1cnc(N(c2ccccc2)c2ccccc2)nc1)NO [Rocilinostat (ACY-1215)] | 0.9393 ± 0.0064 | 0.966 ± 0.011 | 0.944 ± 0.015 | 0.945 ± 0.018 | 0.9923 ± 0.0021 | 0.918 ± 0.0096
14 | NC(=S)c1ccc[n+]([C@@H]2O[C@@H](COP(=O)([O-])OP(=O)(O)OC[C@H]3O[C@@H](n4cnc5c(N)ncnc54)C(OP(=O)(O)O)[C@H]3O)C(O)C2O)c1 (stereo partly drawn) [Thio-NADP sodium] | 1.013 ± 0.0058 | 1.01 ± 0.026 | 1.03 ± 0.021 | 0.998 ± 0.013 | 1.013 ± 0.0058 | 1.013 ± 0.0058
15 | CC(C)c1cc(-c2ccc(F)c3ccccc23)nc(N)n1 | 0.9813 ± 0.0081 | 0.9787 ± 0.005 | 0.991 ± 0.018 | 0.993 ± 0.013 | 0.984 ± 0.025 | 1.001 ± 0.0079
16 | Cc1cc(Nc2ccc(NC(=O)c3ccc(Nc4ccnc5ccccc45)cc3)cc2)nc(N)n1 | 0.99 ± 0.017 | -0.000696 ± 0.0048 | 0.9783 ± 0.0035 | 0.492 ± 0.5 | 1.006 ± 0.0075 | 0.000819 ± 0.0006
17 | CNCc1ccc(C)c(NC(=O)c2ccc(Nc3nc(-c4ccccc4)c4ccccc4n3)cc2)c1 | 0.965 ± 0.017 | 0.939 ± 0.017 | 0.9953 ± 0.0021 | 0.959 ± 0.015 | 0.991 ± 0.0027 | 0.988 ± 0.011
18 | COc1ccc(Cl)cc1NC(=O)Nc1cc(C)nc2ccccc12 | 1.01 and 1.02 |  |  |  | 1 and 1.01 | 
19 | O=C(O)C=C1CCCc2ccccc2C1O (stereo not drawn) | 0.987 ± 0.012 | 0.948 ± 0.026 | 0.987 ± 0.02 | 0.994 ± 0.044 | 0.983 ± 0.0069 | 0.987 ± 0.01
20 | Cc1cc(Cn2cnc3c2C[C@@H](C(=O)O)N(C(=O)C(c2ccccc2)c2ccccc2)C3)ccc1N | 1.03 ± 0.01 | 1.01 ± 0.022 | 1.023 ± 0.0058 | 1.01 ± 0.014 | 1.027 ± 0.0058 | 1.02
21 | COc1cc2c(cc1C(F)(F)F)N(C(=O)Nc1cc(F)cc(-c3cccnc3)c1)CC2 | 0.994 ± 0.017 | 0.0391 ± 0.01 | 1.02 ± 0.01 | 0.903 ± 0.021 | 0.974 ± 0.028 | 0.00107 ± 0.00012
22 | Cc1cc2c(cc1Cl)N(C(=O)Nc1cccc3ncccc13)CC2 | 0.985 ± 0.011 | 0.965 ± 0.015 | 1 ± 0.016 | 1.03 ± 0.084 | 0.9793 ± 0.0086 | 0.992 ± 0.007
23 | Cn1ccc2cc3c(cc21)CCN3C(=O)Nc1cccnc1 | 1.02 ± 0.011 | 1.01 ± 0.018 | 1.05 ± 0.021 | 1.02 ± 0.017 | 1.03 ± 0.011 | 1.01 ± 0.01
24 | COc1ccc2cc(-c3nc(-c4ccc([S+](C)[O-])cc4)[nH]c3-c3ccncc3)ccc2c1 (stereo not drawn) [Tie2 kinase inhibitor] | 1 ± 0.016 | 1.002 ± 0.0072 | 0.992 ± 0.0087 | 1 ± 0.018 | 0.997 ± 0.0017 | 0.9943 ± 0.0098
25 | Cn1cc(C(=O)OCC2CCN(CCNS(C)(=O)=O)CC2)c2ccccc21 | 1.01 ± 0.01 | 0.997 ± 0.014 | 1.02 ± 0.011 | 1.03 ± 0.014 | 1.017 ± 0.0058 | 1.023 ± 0.0058
26 | CN1CCc2c(c3ccccc3n2Cc2ccc(C(=O)NO)cc2)C1 [Tubastatin A] | 0.984 ± 0.013 | 0.983 ± 0.026 | 0.983 ± 0.023 | 1.01 ± 0.023 | 0.991 ± 0.011 | 0.9927 ± 0.0063
27 | CN1CCc2c(c3ccccc3n2Cc2ccc(C(=O)NO)cc2)C1 [Tubastatin A HCl] | 0.9623 ± 0.0086 | 0.859 ± 0.016 | 0.967 ± 0.0035 | 0.913 ± 0.025 | 0.999 ± 0.01 | 0.9903 ± 0.0042
